Cycloheximide cs: affects cycloheximide protein synthesis inhibition readout, counter-screen; cell reporter, cycloheximide protein synthesis inhibition counterscreen; max response, %; 300,000 tested, 12% active; AID 2314; in the data active = max response mostly above about 13%, no sharp cut-off; inactive = mostly below about 14%; also: read at 38.3 µM for the half of the compounds with a filed dose
Pf growth 96h: P. falciparum growth inhibition at 96 hour, primary screen for plastid delayed-death inhibitors. P. falciparum luciferase reporter growth, 96 h. Potency, µM (highest dose often 28.7 µM), hits mostly inhibitors. 320,000 tested, 6.9% active. AID 504834
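Cell-based qHTS: luciferase-tagged P. falciparum in erythrocytes (2% hematocrit, 0.05% parasitemia final) incubated with compounds for 96 hours, 37 C, 5% CO2; luciferase detection reagent then added and luminescence measured.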
Shiga toxin inh: Shiga toxin inhibition; 290,000 tested, 9.2% active; Vero cells, Shiga toxin protein synthesis inhibition reporter; inhibition, % at 38.7 µM; in the data active = inhibition mostly above about 28%, no sharp cut-off; inactive = mostly below about 43%
Pf growth 48h: inhibits P. falciparum growth in the first generation, 48 h. P. falciparum luciferase growth in erythrocytes, 48 h. Potency, µM (series often up to 28.7 µM), actives largely listed as inhibitors. 310,000 tested, 5.9% active
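Luciferase-expressing P. falciparum in infected erythrocytes (2% hematocrit, 0.1% parasitemia final) in RPMI 1640/0.5% Albumax were exposed to compound for 48 hours at 37 C, 5% CO2; growth read as luminescence.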
HCMV antiviral: blocks human cytomegalovirus replication; activity change, negative = inhibition, % at 57.5 µM; HFF cells, HCMV-luciferase reporter, 72 h; active compounds read low; AID 1259415; 410,000 tested, 4.5% active; in the data active = activity change below about -60%; inconclusive = no clear call, values can overlap the other calls; inactive = above about -39%
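Two-dose cell screen: HFF monolayers treated with compounds and infected with luciferase-expressing HCMV at 1 PFU/cell, 72 h at 37C, then lysed for luciferase measurement.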
Numbers stand for hits; – = inactive; ? = inconclusive; · = no result shown; [ ] = dose if it differs, or a comment. A selection: hits, their analogues and other compounds. The true share with any hit is near 20%. Unless noted, calls follow the shape of the dose curve; as a rule, active = well fitted inhibition curve with a large enough effect; inconclusive = small, poorly fitted or top-dose-only effect, or another doubt; inactive = no such curve, though single readings can be large or run the other way.

SMILES | Cycloheximide cs | Pf growth 96h | Shiga toxin inh | Pf growth 48h | HCMV antiviral
CCOc1ccc(N2C(N)=NC(N)=NC2(C)C)cc1 | – | – | – | 0.13µM | -68
COc1ccc(/C=C/c2cc(C(F)(F)F)on2)cc1 | 40 | – | 64 | – | –
CCCCC(=O)NC(c1ccccc1)c1ccc2cccnc2c1O (stereo not given) | – | ? | – | ? | -100
COc1ccc2c(Cl)c(C(=O)N/N=C3\CCCC(=O)C3)sc2c1 | – | ? | 47 | ? | –
COc1ccc(/C=N/Nc2nncc3ccccc23)c(OC)c1 | 51.0 | – | 105.8 | – | –
O=[N+]([O-])c1ccc(-c2ccc(/C=N/n3cnnc3)o2)c(Br)c1 | – | – | – | – | -90.1
CCOc1ccc(C(=O)OCc2cc(=O)n3nc(C4CC4)sc3n2)cc1 | · | · | · | · | –
COc1ccc(C(CNC(=O)CCNC(=O)c2ccccc2OC)N2CCCC2)cc1 (stereo not given) | · | 11.7µM | · | ? | –
Cc1ccc(Cl)cc1NC(=O)C[n+]1ccc(Cc2ccc([N+](=O)[O-])cc2)cc1 | – | 1.85µM | – | ? | –
CCc1ccccc1OCC(=O)Nc1cccc(S(=O)(=O)NCc2ccco2)c1 | · | ? | · | ? | –
c1ccc(COc2ccc(-c3csnn3)cc2)cc1 | 60 | – | 60 | – | ·
COc1cc(C(=O)NCC(c2cccs2)N(C)C)cc(Cl)c1OC(C)C (stereo not given) | – | – | – | – | -61
CCOc1ccccc1CNC(=O)C1CCN(c2nnc(C)c3c(C)n(-c4ccc(C)cc4)nc23)CC1 | – | ? | – | ? | -86
COc1cc(CN(C(=O)c2ccco2)c2ccc(C)cc2)ccc1O | – | ? | – | 12µM | ?
c1ccc(C2=Nc3ccccc3NC(c3ccccc3)C2)cc1 (stereo not given) | 35.7 | – | 125.5 | – | –
CCOc1ccccc1NC(=O)C(=O)Nc1ccc2nc3n(c(=O)c2c1)CCCCC3 | · | · | · | · | –
CC1CCC(NC(=O)C2(C)CCC(=O)N2Cc2cccnc2)CC1 (stereo not given) | – | – | – | – | –
COc1ccc(-c2cc3nc(C)cc(N4CCN(C(=O)c5ccoc5)CC4)n3n2)cc1 | · | · | · | · | –
O=C1CCCC2CCCCN12 (stereo not given) | – | · | – | · | ·
Cc1ccc(S(=O)(=O)N2CCCC2C(=O)Nc2cc(C)on2)cc1 (stereo not given) | – | – | – | 4.7µM | –
O=C(COC(=O)c1ccccc1NCc1ccco1)Nc1ccc2c(c1)OCO2 | 26.6 | – | 62.2 | – | –
COc1ccc(N2CCN(C(CNC(=O)CC(C)(C)C)c3ccc4c(c3)OCO4)CC2)cc1 (stereo not given) | – | ? | – | ? | –
OCCNc1nc(Nc2cc(Cl)ccc2OC2CCCC2)nc(N2CCCC2)n1 | · | · | · | · | –
O=C(Nc1c(C(=O)Nc2ccc(F)cc2)oc2ccccc12)c1ccccc1F | · | · | · | · | –
COc1cccc(CNC(=O)CCC2CCCN(C(=O)c3ccc(OC)o3)C2)c1 (stereo not given) | 22.3 | – | 59.9 | – | –
SMILES | Cycloheximide cs | Pf growth 96h | Shiga toxin inh | Pf growth 48h | HCMV antiviral
COc1cc(OC)c2c(=O)cc(-c3ccccc3)oc2c1 | 38 | – | 109 | – | –
CC(=O)Nc1ccc(NC(=O)CCCc2ccccc2)cc1 | 30.8 | – | – | – | ·
Cc1[nH]n(-c2ccccc2)c(=O)c1N=Nc1ccc2c(c1)OCCO2 | – | – | – | – | –
CC1Cn2c(nnc2-c2cc3ccccc3cc2O)S1 (stereo not given) | – | · | – | 1.65µM | –
O=C(COC(=O)c1cccnc1Cl)Nc1cc(S(=O)(=O)N2CCCCCC2)ccc1Cl | · | – | · | ? | –
CCCN(CCC)c1nc(C#N)nc(N(CCC)CCC)n1 | – | 8.28µM | – | 11.7µM | ?
CCCCCc1nc2sc3c(c2c(=O)n1NC(=O)c1ccc([N+](=O)[O-])cc1)CC(C)(C)OC3 | – | – | – | – | -89
COc1ccc(NC(=O)C(NC(=O)c2ccc(C)cc2)c2ccccc2)cc1 (stereo not given) | 25 | ? | 49 | ? | –
COC(=O)[C@@]1(C#N)CC(=O)N([C@@H](CO)c2ccccc2)[C@H]1c1ccccc1 | · | · | · | · | –
COC(=O)[C@@H]1CCCN1C(=O)CCc1nnc(CCc2c[nH]c3ccccc23)o1 | 47 | – | 48 | ? | –
Cc1cc2oc(C(=O)Nc3c(C)n(C)n(-c4ccccc4)c3=O)cc(=O)c2cc1C | · | · | · | · | –
COc1ccc(N(C(=O)c2snc(C(N)=O)c2N)C(C(=O)NC2CCCC2)c2ccc(F)cc2)c(OC)c1 (stereo not given) | – | – | – | ? | –
Cc1ccc(S(=O)(=O)N2CCOCC2)cc1NC(=O)CSc1nc2ccccc2c(=O)n1Cc1ccccc1 | – | 5.2µM | – | ? | –
CCN(CC)CCCN(C(=O)c1ccccc1F)c1nc(-c2ccc(OC)cc2)cs1 | – | – | – | 4.1µM | –
COc1cccc(CC(=O)Nc2cc(C(F)(F)F)ccc2N2CCCC2)c1 | – | 13.1µM | – | ? | –
Cn1nc(C(=O)Nc2ccc(Cl)cc2)cc1C(=O)Nc1ccc(Cl)cc1 | – | – | – | – | –
COc1ccc(-c2nc3cnccn3c2NCc2ccccc2)cc1SC1CCCCC1 | · | 13µM | · | ? | ·
COc1ccc(OC)c(N(C)S(=O)(=O)c2cc3c(cc2C)NC(=O)CO3)c1 | – | – | – | ? | –
Cc1nnc(N/N=C/c2ccc(-c3ccccc3F)o2)n1N | 25 | – | 150 | – | –
O=C(O/N=C1\CCS(=O)(=O)c2sccc21)c1ccccc1 | – | ? | – | ? | –
COc1cc(/C=N/NC(=O)c2cc(C3CC3)[nH]n2)cc(OC)c1OC | – | – | – | – | –
CC1=C(C(=O)Nc2ccccc2)C(c2ccncc2)n2nnnc2N1 (stereo not given) | – | 0.93µM | – | – | –
O=C(Nc1ccccc1N1CCN(C(=O)c2ccccc2)CC1)c1ccccc1Cl | – | ? | – | – | –
COC(=O)C[C@H]1C=C[C@@H](NC(=O)Cc2cccnc2)[C@@H](CO)O1 | · | · | · | · | –
CCOc1ccc(C(=O)COC(C)=O)cc1 | – | – | – | – | –
CCCCOC(=O)Cn1c(-c2ccccc2)nc2ccccc2c1=O | – | – | – | – | -76.3
Cc1ccc(C(=O)Nc2ccc3ncccc3c2)cc1 | 14 | – | – | – | -64
CCOc1cc(/C=N/Nc2ncnc(Cl)c2N)ccc1O | 35 | – | 57 | – | –
O=C(COc1ccc2ccc(=O)oc2c1)Nc1ccc(N2CCCCC2)cc1 | · | – | · | ? | –
Cc1nc(C)c(C(=O)OC(C)C(=O)Nc2ccc(F)cc2)s1 (stereo not given) | · | – | · | ? | –
